Experimental findings from the antibiotic and cytotoxicity screens of Wong et al. (2023) are described below.

Molecules are shown by their SMILES. About 3,300 (8.5%) of roughly 39,000 compounds were called active. The sample as a whole holds a higher share of actives than the screen did.

The assay has as its system HepG2. The experiment in a line: cytotoxicity call (relative viability < 0.9). The conditions noted are these: 10 µM.
Take `NCC[C@H]1CC[C@H](NC(=O)C2CC2)[C@H](CO)O1`: the cytotoxicity call is “inactive”.
For `C[C@@H]1CN([C@@H](C)CO)C(=O)c2cc(NC(=O)Nc3ccc(C(F)(F)F)cc3)ccc2O[C@@H]1CN(C)Cc1ccncc1` the value was “inactive”.
Then `Cc1ccc(S(=O)(=O)Nc2cccc3c2O[C@H](CN(C)C(=O)Nc2ccc(C(F)(F)F)cc2)[C@H](C)CN([C@H](C)CO)C3=O)cc1`, with “inactive”; and `CCC(NC(C)C)C(O)c1ccc(O)c(O)c1.CS(=O)(=O)O` (stereo not given), with “inactive”; and `C[C@@H]1CN([C@@H](C)CO)C(=O)c2cc(NC(=O)Nc3cccc4ccccc34)ccc2O[C@@H]1CN(C)Cc1ccc(C(=O)O)cc1`, with “inactive”.
Then `C[C@H](CO)N1C[C@H](C)[C@@H](CN(C)C(=O)Nc2ccc(C(F)(F)F)cc2)Oc2c(NC(=O)c3ccc(-c4nccs4)cc3)cccc2C1=O`, with “inactive”; and `C[C@H](CO)N1C[C@H](C)[C@H](CN(C)S(=O)(=O)c2cccs2)Oc2ccc(NC(=O)Cn3cnnn3)cc2C1=O`, with “inactive”.
On to `Cc1ccc(S(=O)(=O)N(C)C[C@@H]2OCCCC[C@@H](C)Oc3ccc(NC(=O)NC4CCCCC4)cc3C(=O)N([C@H](C)CO)C[C@H]2C)cc1`, for which the cytotoxicity call was “active”.
For `COCC#Cc1ccc2c(c1)O[C@@H](CN(C)C(=O)c1ccccc1)[C@H](C)CN([C@H](C)CO)S2(=O)=O` the value was “inactive”; for `C[C@H](CO)N1C[C@H](C)[C@H](CN(C)S(=O)(=O)c2ccccc2)Oc2c(NC(=O)c3cnccn3)cccc2C1=O`, “inactive”; for `C[C@@H]1CCCCO[C@H](CN(C)C(=O)Cc2ccccc2)[C@H](C)CN([C@@H](C)CO)C(=O)c2cc(NC(=O)NC3CCCCC3)ccc2O1`, “inactive”.
For `C[C@H](CO)N1C[C@H](C)[C@H](CN(C)C(=O)Nc2ccc(F)cc2)Oc2ncc(C#Cc3ccc(C(F)(F)F)cc3)cc2C1=O` the value was “inactive”; for `CC1OC1P(=O)([O-])[O-].[Ca+2]` (stereo not given), “inactive”.
Then `Cc1ccc(S(=O)(=O)N(C)C[C@@H]2OCCCC[C@@H](C)Oc3ccc(NC(=O)Nc4ccc5c(c4)OCO5)cc3C(=O)N([C@@H](C)CO)C[C@@H]2C)cc1`, with “inactive”.
With `COc1ccc(CN(C)C[C@H]2Oc3ccc(NC(=O)Nc4ccc(C(F)(F)F)cc4)cc3C(=O)N([C@@H](C)CO)C[C@@H]2C)cc1`, the cytotoxicity call was “active”.
On to `COc1ccc(NC(=O)O[C@H]2[C@@H]3OC(=O)[C@@H](Cc4ccc5ccccc5c4)C/C=C/C[C@H](Cc4ccc5ccccc5c4)C(=O)O[C@H]3[C@@H](OC)O[C@@H]2CO)cc1`, for which the cytotoxicity call was “active”.
Then `COc1ccc([C@@H]([C@H](Cc2ccccc2)OC(C)=O)N2C[C@H]3[C@@H]([C@@H](O)c4ccccc4)ON(C)[C@H]3[C@@H]2Cc2ccccc2)cc1`, with “active”.
For `Cc1cc(C(=O)Nc2cccc3c2O[C@@H](CN(C)C(=O)NC2CCCCC2)[C@H](C)CN([C@@H](C)CO)C3=O)n(C)n1` the value was “inactive”; for `C[C@H]1CN([C@@H](C)CO)C(=O)c2cccc(NC(=O)Nc3ccc(C(F)(F)F)cc3)c2O[C@@H]1CN(C)C(=O)Nc1cccc2ccccc12`, “active”.
Then `COc1ccc([Si](C)(C)[C@H]2[C@H](CCn3cc([C@H](O)c4ccccc4)nn3)O[C@@]3(C(=O)N(Cc4ccc(N5C(=O)c6cccc7cccc5c67)cc4)c4ccccc43)[C@@H]2C)cc1`, with “inactive”.
Turning to `C[C@H]1CN([C@@H](C)CO)C(=O)c2cc(NC(=O)NC3CCCCC3)ccc2O[C@H]1CN(C)Cc1ccc(Oc2ccccc2)cc1`, the cytotoxicity call is “inactive”.
For `O=C1OC2(c3ccc(O)cc3Oc3cc(O)ccc32)c2ccccc21` the value was “inactive”; for `C[C@H]1CN([C@@H](C)CO)C(=O)c2cccc(NS(=O)(=O)c3ccc(F)cc3)c2O[C@@H]1CN(C)Cc1ccc(-c2ccccc2)cc1`, “inactive”; for `NC(=O)c1ccc[n+](C2OC(COP(=O)([O-])OP(=O)(O)OCC3OC(n4cnc5c(N)ncnc54)C(O)C3O)C(O)C2O)c1` (stereo not given), “inactive”.
For `O=C1c2ccccc2[C@](Cc2ccccc2I)(C(=O)NCc2ccccc2)[C@H](c2ccc(CO)cc2)N1Cc1ccccc1C(F)(F)F` the value was “inactive”; for `CC(C)NC(=O)N(C)C[C@H]1OCc2cn(nn2)CCCC(=O)N([C@H](C)CO)C[C@@H]1C`, “inactive”.
For `C[C@@H]1CN([C@H](C)CO)C(=O)c2cc(NS(=O)(=O)c3cn(C)cn3)ccc2O[C@@H](C)CCCCO[C@@H]1CN(C)S(=O)(=O)c1ccc(F)cc1` the value was “inactive”.
Regarding `O=C(Cc1ccccc1)Nc1ccccc1Sc1ccccc1`, the cytotoxicity call is “inactive”.
For `C[C@@H]1CCCCO[C@H](CN(C)Cc2ccc(C(F)(F)F)cc2)[C@@H](C)CN([C@@H](C)CO)C(=O)c2cc(NC(=O)CCCN(C)C)ccc2O1` the value was “active”; for `C[C@H]1CN([C@@H](C)CO)C(=O)Cc2cc(NC(=O)Nc3ccc(F)cc3)ccc2O[C@H]1CN(C)Cc1ccc(C(=O)Nc2ccccc2N)cc1`, “active”; for `CC1COC2=C1C(=O)C(=O)c1c2ccc2c1CCCC2(C)C` (stereo not given), “active”.
On to `CCCNC(=O)c1cc2c(c(-c3cccc(-c4ccc(F)cc4)c3)n1)[C@@H](CCO)N([S@](=O)C(C)(C)C)C2`, for which the cytotoxicity call was “inactive”.
Then `CO[C@@H]1CN(C)C(=O)c2cc(NC(=O)C3CC3)ccc2OC[C@H](C)N(C(=O)C2CCOCC2)C[C@@H]1C`, with “inactive”; and `C[C@H]1CCCCO[C@@H](CN(C)Cc2ccccc2)[C@@H](C)CN([C@@H](C)CO)C(=O)c2cc(NC(=O)Cc3ccccc3)ccc2O1`, with “inactive”.
For `C[C@@H]1CCCCO[C@H](CN(C)Cc2ccc(C(=O)O)cc2)[C@@H](C)CN([C@@H](C)CO)C(=O)c2cc(NC(=O)c3ccccc3)ccc2O1` the value was “inactive”.
For `CC(C)(C)[S@](=O)N1Cc2cc(C(=O)NCC(F)(F)F)nc(-c3cccc(-c4cccc(F)c4)c3)c2[C@@H]1CCO` the value was “active”.
On to `C[C@@H]1CCCCO[C@@H](CN(C)Cc2ccc(C(F)(F)F)cc2)[C@H](C)CN([C@@H](C)CO)C(=O)c2cc(NC(=O)Nc3ccc(F)cc3)ccc2O1`, for which the cytotoxicity call is “inactive”.
For `C[C@@]12CC[C@@H]3c4ccc(O)cc4C[C@H](CCCCCCCCC[S@@](=O)CCCC(F)(F)C(F)(F)F)[C@@H]3[C@@H]1CC[C@@H]2O` the value was “inactive”; for `CCOC(=O)c1ccc(NC(=S)N[C@@H](NC(=O)c2ccc(Br)cc2)C(Cl)(Cl)Cl)cc1`, “inactive”; for `C[C@@H]1CN([C@@H](C)CO)C(=O)c2cccc(NS(=O)(=O)c3cccs3)c2O[C@H]1CN(C)S(=O)(=O)c1ccc(F)cc1`, “inactive”.
For `C[C@@H]1CN([C@H](C)CO)C(=O)c2cc(NS(=O)(=O)c3ccc(Cl)cc3)ccc2O[C@@H](C)CCCCO[C@@H]1CN(C)C(=O)Cc1ccccc1` the value was “active”; for `COc1cccc(c1)CN1CC[C@]2(CC1)CN([C@H](CO)c1c2c2ccc(cc2n1C)OC)C(=O)Nc1ccc(cc1)F`, “inactive”; for `C=C(NC(=O)C(=C)NC(=O)c1csc(C2=N[C@H]3c4csc(n4)[C@H]4NC(=O)c5csc(n5)[C@H](C(C)(O)[C@@H](C)O)NC(=O)[C@H]5CSC(=N5)C(=CC)NC(=O)[C@H]([C@@H](C)O)NC(=O)c5csc(n5)[C@]3(CC2)NC(=O)[C@H](C)NC(=O)C(=C)NC(=O)[C@H](C)NC(=O)[C@H]([C@H](C)CC)N[C@@H]2C=Cc3c([C@H](C)O)cc(nc3[C@H]2O)C(=O)O[C@@H]4C)n1)C(N)=O` (stereo not given in full), “active”.
Take `CN1CCN(C(=O)C[C@@H]2CC[C@@H]3[C@@H](COc4ccc(NC(=O)c5cscn5)cc4C(=O)N3C)O2)CC1`: the cytotoxicity call was “inactive”.
In the case of `COc1ccc(CCNC(=O)[C@@H]2c3ccccc3C(=O)N(Cc3ccccc3OC)[C@H]2c2ccc(CO)cc2)cc1`, the cytotoxicity call is “inactive”.
